hgDAF-12 ag – agonists of H. glycines DAF-12 nuclear receptor | activation, % at 6.8 µM | actives 1.8% (n = 370,000) | AID 687014 | HEK293 GAL4-hgDAF12 UAS-luciferase reporter, agonist luminescence; normalized to butyrate control;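 active = activation above a cutoff set at the mean of all screened compounds plus 3 SD, cut at about 10% in these data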;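 also: 0% = DMSO wells and 100% = sodium butyrate wells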
ssDAF12 agonist – S. stercoralis DAF-12 activation, primary screen | HEK293 ssDAF-12/GRIP1 lit1-tk-luc reporter, luminescence; % of 3 µM dafachronic acid response | activation, % at 6.8 µM | actives 1% (n = 370,000);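 active = activation above the mean over all tested compounds plus 3 SD, cut at about 0.9% in these data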;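 also: 0% = DMSO-only wells and 100% = 3 µM delta7-dafachronic acid wells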
DAX1 inh-1 – DAX1 (NR0B1) inhibition, primary screen; inhibition, % at 6.8 µM; actives 1.1% (n = 370,000); HEK293T StAR-luciferase reporter, SF-1/DAX-1 repression relief; AID 652010;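 active = inhibition above the mean over all tested compounds plus 3 SD, cut at about 3.6% in these data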;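 also: 0% = DAX-1 cells with DMSO and 100% = cells lacking DAX-1 with DMSO; higher inhibition means more luminescence from relief of DAX-1 repression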
DAX1 inh-2 – inhibitors of human orphan nuclear receptor DAX1 (NR0B1). P51843. HEK293 Gal4-DAX1 luciferase reporter, luminescence. inhibition, % at 6.75 µM. actives 0.99% (n = 340,000). AID 504766;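 active = inhibition above the mean over all tested compounds plus 3 SD, cut at about 4.2% in these data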;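 also: 0% = DAX1-transfected cells with DMSO and 100% = empty-vector control cells with DMSO; inhibition shows as a rise in luminescence from relieved DAX1 repression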
Target sequence (P51843 207-470 limits assumed): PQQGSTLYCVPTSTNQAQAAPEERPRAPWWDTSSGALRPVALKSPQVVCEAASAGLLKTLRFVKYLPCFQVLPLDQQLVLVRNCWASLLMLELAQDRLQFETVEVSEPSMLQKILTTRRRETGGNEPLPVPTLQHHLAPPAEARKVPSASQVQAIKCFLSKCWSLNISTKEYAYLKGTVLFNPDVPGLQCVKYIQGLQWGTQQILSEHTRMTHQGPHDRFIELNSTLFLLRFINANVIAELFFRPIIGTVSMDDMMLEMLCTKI
hcDAF-12 act – activates DAF-12 receptor from parasite H. contortus; HEK293 hcDAF-12 lit1-tk-luc reporter, luminescence; 0% DMSO, 100% Δ7-dafachronic acid; activation, % at 6.8 µM; actives 1.4% (n = 370,000);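 active = activation above the mean of all tested compounds plus 3 SD, cut at about 5.5% in these data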;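 also: 100% = response to 3 µM Δ7-dafachronic acid high control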
FXN GAA850 act – activators of GAA850 frataxin (FXN) promoter | actives 0.56% (n = 360,000) | activation, % at 6 µM | HEK293 lucGAA850 FXN promoter luciferase reporter, 24 h; percent of 10 µM SAHA response;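 active = activation above the average of all compounds screened plus 3 SD, cutoff fixed separately per campaign, cut at about 7.5% in these data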;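 also: 0% = DMSO wells and 100% = 10 µM SAHA wells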
The depositor's hits bear a star; . = no result given. The list is not random: actives were taken first. Their share in the collection is about 4.5%.

SMILES | hgDAF-12 ag | ssDAF12 agonist | DAX1 inh-1 | DAX1 inh-2 | hcDAF-12 act | FXN GAA850 act
Oc1cccc2ccc(/C=C/c3ccccc3Br)nc12 | 6 | 0 | 0 | 3 | 2 | 0
O=C(Nc1cccnc1)Nc1cccc([N+](=O)[O-])c1 | 2 | -1 | 0 | 1 | 6.5* | -1
O=C(Cn1nnc(-c2ccccc2Cl)n1)N1CCCCC1 | 7 | 0 | 1 | 4.6* | 0 | 5
OC1c2cc(Cl)ccc2-c2c(Cl)cc(Cl)cc21 (stereo not drawn) | 2 | 0 | -2 | 5.4* | 4 | 3
CCOc1ccc(NC(=O)c2cc3ccccc3cc2O)cc1 | 6 | 1.2* | 0 | 0 | 1 | 7
COc1cc(/C=C/C(=O)OCC(=O)NC(=O)NC(C)(C)C)ccc1O | 0 | -1 | -1 | 4.5* | 0 | 0
COc1cc(O)c(C(CC(=O)N2CCC(C)CC2)c2ccc3c(c2)OCO3)c(OC)c1 (stereo not drawn) | 3 | -2 | . | . | -2 | .
CCn1c(Cc2cccs2)nnc1SCC(=O)Nc1cccc2ccccc12 | 0 | -1 | 0 | . | -1 | .
CCOC(=O)c1sc(NC(=O)c2ccc(S(=O)(=O)N(C)C)cc2)cc1C | -4 | -3 | -2 | -2 | -5 | 0
CCN1CCCC1CNC(=O)Cn1cc2c(n1)CCC(C)C2 (stereo not drawn) | 3 | -1 | 0 | 4.5* | 3 | 1
CCC1=C(c2ccc(OC)cc2)CCC(C(=O)O)C1C (stereo not drawn) | 0 | 61* | 0 | 0 | -1 | -3
On1c(-c2ccc(Cl)cc2)nc2ccccc21 | 11* | 0 | 2 | . | 3 | 5
c1cncc(-c2nc(-c3ccco3)cs2)c1 | 3 | 0 | 0 | 0 | -1 | 0
O=C1CCC2(CCCCC2)N1CCCO | -3 | 0 | -1 | . | 0 | .
Cc1ccc(/C=N/Nc2ccc(C(=O)O)cc2)s1 | -5 | -2 | -1 | -4 | -1 | -7
O=C(OCC(=O)N1CCOCC1)c1cc(-c2ccccc2)nc2ccccc12 | 3 | -1 | -1 | -1 | 0 | -2
Cc1cc(/C=C2\SC(=S)NC2=O)c(C)n1-c1cccc(O)c1 | 7 | 0 | 4 | 5.3* | 5 | 3
CC(C)[C@H](NC(=O)N1CC(=O)Nc2ccccc21)C(=O)N[C@H](Cc1c[nH]c2ccccc12)C(=O)O | 1 | 1.6* | 1 | 4 | 3 | -1
Cc1cc(C)cc(C(=O)OCCN(C)C2CN(Cc3cn(Cc4ccccc4F)nn3)S(=O)(=O)C2)c1 (stereo not drawn) | 0 | -2 | -1 | . | -2 | .
O=C(Nc1ccc(F)c(Cl)c1)Nn1cnnc1 | -4 | -1 | -1 | 0 | -2 | 0
COc1ccc(NCC(=O)Nc2cc(S(=O)(=O)N3CCOCC3)ccc2N2CCOCC2)c(OC)c1 | -1 | -2 | 0 | 7.1* | -1 | 2
O=C(NN=C1CCCCCCC1)c1ccc(F)cc1 | 5 | -1 | 1 | 0 | 0 | 5
C=CCNC(=O)c1ccsc1N | 2 | -1 | 4.2* | . | 1 | .
O=C(Nc1ccc(Cl)cc1F)C1CC1c1ccccc1 (stereo not drawn) | 3 | -1 | 0 | -1 | -1 | 2
CN(C)N1C(N)=C(C#N)C(c2cccc3ccccc23)C2=C1CC(c1ccccc1)CC2=O (stereo not drawn) | -1 | -2 | 0 | 5.6* | 0 | -5
SMILES | hgDAF-12 ag | ssDAF12 agonist | DAX1 inh-1 | DAX1 inh-2 | hcDAF-12 act | FXN GAA850 act
COC(=O)C1CCC(CNC(=O)C(Cc2ccc3c(c2)OCO3)NC(C)=O)CC1 (stereo not drawn) | 2 | -1 | 0 | . | -3 | .
COc1ccc(NC(=O)Nc2ccc3c(c2)OCO3)c(C)c1 | 9 | -1 | 4.4* | 1 | 1 | 2
Cc1cc(-c2ccc(Cl)cc2)n2nc(C)cc2n1 | 1 | -1 | 0 | 0 | 1 | 2
Cc1cc(C)nc(CC(N)=O)n1 | 0 | -2 | 0 | 5.9* | 0 | -2
COc1ccc(C(=O)Nc2nnc(SCC(=O)NC3CC3)s2)cc1 | 11* | 0 | 1 | 2 | 0 | 1
CC(=O)OCC(=O)N1CCN(C(=O)C(=O)c2cccc(C(F)(F)F)c2)CC1 | -1 | 0 | 0 | . | 2 | .
CCc1cc(=O)oc2c3c(cc(OCC(=O)NC4CC4)c12)OC(C)(C)CC3 | -2 | -1 | -1 | 3 | -2 | -2
Cc1cc(C(=O)Nc2nc3c(s2)CCCC3)cs1 | 9 | 0 | 3 | -1 | 6.0* | -1
Cc1cc2c(cc1C)/C(=N/NC(=O)c1ccccn1)CCC2 | 11* | 0 | 3 | . | 4 | 1
Cc1cc(-c2n[nH]c(=S)n2N=Cc2c3ccccc3cc3ccccc23)n[nH]1 | 3 | -1 | -1 | . | 0 | .
COc1ccc(N=Cc2c(O)n(-c3cccc(C)n3)c(=O)c3ccccc23)c(OC)c1 | 0 | -2 | 0 | 5.2* | -1 | 1
O=C1c2ccccc2C(=O)N1CCc1ccccc1 | 7 | 0.9* | 0 | 4 | 6.2* | 4
COC(=O)C1CN(Cc2cn(CCC3OCCO3)nn2)CCS(=O)(=O)N1Cc1ccc(Cl)cc1 (stereo not drawn) | -1 | -1 | -1 | . | 0 | .
CN(C)CCn1c2c(c(SCC(=O)N3CCc4ccccc43)nc1=O)CCCC2 | -1 | 1 | -1 | -1 | 1 | 0
CCCCN1C[C@@H](COCc2ccccc2)Oc2cc(F)ccc2S1(=O)=O | 10 | -1 | 0 | . | -1 | .
COc1ccccc1N1CCN(C(=O)c2[nH]c(C(F)(F)F)nc2-c2ccccc2)CC1 | 0 | -1 | -2 | . | 1 | .
CCN1CCN(C(=O)c2cc3c(s2)-c2c(C)cccc2OC3)CC1 | . | . | . | 5.9* | . | 3
CN(C)c1ccc(Nc2ccc([N+](=O)[O-])cn2)cc1 | 7 | 0 | 1 | 5.4* | 1 | 4
O=c1cc(-c2ccc3c(c2)OCCO3)oc2ccc(Cl)cc12 | 12* | 1 | 2 | 2 | 1 | 5
Cc1nc(NC(=S)NC(=O)COc2ccccc2Cl)ccc1Br | -3 | 0.9* | -1 | 0 | -2 | 1
c1ccc(CSc2ccc(-c3ccccn3)nn2)cc1 | 12* | 0 | 3 | 1 | 5 | 2
O=C(NCCNc1ccc([N+](=O)[O-])cc1)c1ccco1 | 3 | -1 | -1 | 4.5* | -2 | -1
CCc1nc2sc3c(c2c(=O)o1)CCCC3 | 0 | 0 | 0 | 1 | 2 | -1
CCCOc1ccc(-c2nnc(-c3cccs3)o2)cc1 | 10* | 0 | 2 | 2 | 4 | 4
Cc1cccc(NC(=O)Nc2cc(C)cc(C)n2)c1 | 13* | 0 | 1 | -1 | 5 | 6
